The values that follow come from paper PMC4336329 (PLoS ONE, 2015).

Molecules are shown by their SMILES. The whole screen tested about 310,000 compounds, of which about 14,000 (4.5%) showed an effect of 50% or more. The effect is printed as a negative number. The sample holds strong results, similar compounds and a random draw of the others, so the mix is not that of the screen.
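Further: peak tail current of the secondary pulse compared with the same well before compound.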

Sequence of human ether-à-go-go-related gene (hERG) potassium channel (Q12809 whole entry, looked up): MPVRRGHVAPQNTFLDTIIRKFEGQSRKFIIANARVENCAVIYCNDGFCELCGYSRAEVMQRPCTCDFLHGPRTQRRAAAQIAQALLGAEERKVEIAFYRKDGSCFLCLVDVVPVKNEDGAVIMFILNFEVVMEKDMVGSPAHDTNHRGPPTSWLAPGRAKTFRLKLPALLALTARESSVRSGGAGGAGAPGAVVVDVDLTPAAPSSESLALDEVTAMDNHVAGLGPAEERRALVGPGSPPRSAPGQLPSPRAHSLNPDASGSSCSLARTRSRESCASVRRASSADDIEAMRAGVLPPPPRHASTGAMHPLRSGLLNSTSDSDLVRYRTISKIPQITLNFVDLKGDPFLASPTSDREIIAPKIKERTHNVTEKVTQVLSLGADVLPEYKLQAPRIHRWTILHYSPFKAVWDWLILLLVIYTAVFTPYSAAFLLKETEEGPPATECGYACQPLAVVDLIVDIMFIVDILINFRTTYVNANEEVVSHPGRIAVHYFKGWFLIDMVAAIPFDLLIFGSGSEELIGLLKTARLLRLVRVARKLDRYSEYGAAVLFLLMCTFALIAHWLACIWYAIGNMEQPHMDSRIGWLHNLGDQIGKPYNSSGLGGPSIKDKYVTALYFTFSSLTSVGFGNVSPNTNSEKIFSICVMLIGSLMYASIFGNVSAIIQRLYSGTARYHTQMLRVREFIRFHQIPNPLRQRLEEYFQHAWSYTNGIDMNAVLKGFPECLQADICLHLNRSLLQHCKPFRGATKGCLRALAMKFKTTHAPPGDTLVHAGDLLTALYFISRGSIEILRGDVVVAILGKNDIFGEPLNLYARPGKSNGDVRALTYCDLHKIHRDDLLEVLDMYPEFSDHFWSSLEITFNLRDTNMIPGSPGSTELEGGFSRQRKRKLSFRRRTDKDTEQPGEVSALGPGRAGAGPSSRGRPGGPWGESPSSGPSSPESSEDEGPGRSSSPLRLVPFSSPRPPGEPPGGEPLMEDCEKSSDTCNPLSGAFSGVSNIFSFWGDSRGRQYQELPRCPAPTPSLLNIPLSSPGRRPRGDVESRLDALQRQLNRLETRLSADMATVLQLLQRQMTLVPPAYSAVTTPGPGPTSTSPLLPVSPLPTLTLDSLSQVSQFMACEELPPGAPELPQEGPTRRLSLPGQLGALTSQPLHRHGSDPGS

This assay concerns the target human ether-à-go-go-related gene (hERG) potassium channel (human, UniProt Q12809). Nature of the assay: primary screen, population patch clamp on CHO cells stably expressing hERG; higher = less effect of the substance.
On to `COc1ccc(NC(C)=O)cc1NC(=O)CN1CCN(S(=O)(=O)c2ccc(C(C)C)cc2)CC1`, for which the “hERG current change (%, negative = inhibition) at 10uM” value is given as -9.86%.
Consider `COc1ccc(CN(C2CCCC2)S(=O)(=O)c2ccc(-n3cnnn3)cc2)cc1OC`, for which the “hERG current change (%, negative = inhibition) at 10uM” value is -64%.
On to `CCC(=O)c1ccc(OCC(=O)N2CCN(c3ccccn3)CC2)cc1`, for which the “hERG current change (%, negative = inhibition) at 10uM” value is recorded as -31.5%.
To `Cc1cc(C)n2cc(CSc3nc4cc(Cl)ccc4o3)nc2n1` belongs -68.1%; to `O=C(CN1CCN(S(=O)(=O)N2CCCCC2)CC1)Nc1ccc(Br)cc1`, -78.2%.
To `CNC(=S)NC1CC2CCCC(C1)N2Cc1ccc(C)cc1` (stereo not shown) belongs -38.9%; to `CC(C)OCCCN1C=C2C(=O)C(C)(OC(=O)CCc3ccccc3)C(=O)C=C2C=C1c1ccc(C#N)cc1` (stereo not shown), -71.3%.
As for `Cc1cc(OCC(=O)Nc2ccc(CN3CCCCC3)cc2)ccc1Cl`, the “hERG current change (%, negative = inhibition) at 10uM” value is -73.9%.
The figure for `COc1ccc(OCC(=O)N2CCN(CC3CC4C=CC3C4)CC2)cc1` (stereo not shown) is -26.6%.
Regarding `O=C(C1=C[C@@H](c2ccc3c(c2)OCO3)C[C@@H](OCCCCO)O1)N1CCOCC1`, the “hERG current change (%, negative = inhibition) at 10uM” value was 7.64%.
Consider `CCCC1(CCC)NC(=O)N(CC(=O)c2cc(C)n(-c3ccc4c(c3)OCO4)c2C)C1=O`, for which the “hERG current change (%, negative = inhibition) at 10uM” value is 5.65%.
In the case of `Cc1ccc(NC(=O)/C(=C\c2cccs2)NC(=O)c2ccccc2)cc1`, the “hERG current change (%, negative = inhibition) at 10uM” value is -3.84%.
Consider `CS(=O)(=O)N1CCCC(C(=O)NCCN2CCC(Cc3ccccc3)CC2)C1` (stereo not shown), for which the “hERG current change (%, negative = inhibition) at 10uM” value is reported as -28%.
To `Cc1cc(C)cc(NC(=O)C(OC(=O)c2cc[n+]([O-])cc2)c2ccccc2)c1` (stereo not shown) belongs -74%.
The figure for `O=C(C(=O)N1CCCc2ccccc21)c1c[nH]c2ccccc12` is 4.5%; for `O=C(CSc1cccc[n+]1[O-])Nc1cccc(S(=O)(=O)NC2=NCCCCC2)c1` it is 54.8%; for `Cn1ccc(NS(=O)(=O)c2cc(Br)ccc2Br)n1` it is 0.158%.
For `O=C(NCc1ccco1)/C(=C/c1ccc(F)cc1)NC(=O)c1ccccc1`, the “hERG current change (%, negative = inhibition) at 10uM” value is reported as -14.1%.
Take `COc1ccc(/C=C2\SC(=S)N(CCC(=O)NCCCn3ccnc3)C2=O)cc1`: the “hERG current change (%, negative = inhibition) at 10uM” value came out at -28.5%.
Consider `COc1ccc(F)cc1C(=O)C1CCCN(Cc2ccc(O)cc2)C1` (stereo not shown), for which the “hERG current change (%, negative = inhibition) at 10uM” value is -52%.
In the case of `O=C1c2ccccc2C(=O)N1CCc1csc(-c2cccc(F)c2)n1`, the “hERG current change (%, negative = inhibition) at 10uM” value amounted to -22.5%.
For `O=C(Nc1ccnn1C1CCN(Cc2cccnc2)CC1)c1ccccc1Cl`, the “hERG current change (%, negative = inhibition) at 10uM” value amounted to -37.1%.
As for `O=C(c1ccc(F)cc1)C1CCN(C(=O)c2ccc(F)cc2)CC1`, the “hERG current change (%, negative = inhibition) at 10uM” value was -22.7%.
To `O=C1CC(c2cc(-c3ccccc3)no2)C1` belongs -9.96%.
To `BrC(/C=C\c1ccccc1)=N/Nc1nc(N2CCOCC2)nc(N2CCOCC2)n1` belongs -39%; to `NC(=O)c1ccsc1NC(=O)CS(=O)(=O)c1ccccc1`, -8.27%.
Consider `COc1ccc(/C=N\NC(=O)c2nn(C)cc2Cl)cc1CN1CCOCC1`, for which the “hERG current change (%, negative = inhibition) at 10uM” value was -10.6%.
On to `CCC(CC)C(=O)c1c[nH]c(C(=O)NCc2cccnc2)c1`, for which the “hERG current change (%, negative = inhibition) at 10uM” value was 18.6%.
Consider `COc1cccc(/C=C/C2=CC(C)(C)NC(=S)N2)c1`, for which the “hERG current change (%, negative = inhibition) at 10uM” value is 16%.
As to `COc1cc(C(=O)OCCN2CCOCC2)cc(OC)c1OC`, the “hERG current change (%, negative = inhibition) at 10uM” value is on record as -5.95%.
To `S=C(NCCN1CCOCC1)Nc1ccc(Cl)cc1` belongs 5.48%.
To `O=S(=O)(c1ccccc1)N1CCN(CCc2ccccc2)CC1` belongs 14.2%.
The figure for `CC(NC(=O)Cc1ccccc1F)c1ccc(F)cc1` (stereo not shown) is 6.9%.
Regarding `Nc1nnc(SCC(=O)NC2CCCCCCC2)s1`, the “hERG current change (%, negative = inhibition) at 10uM” value was determined as 16.9%.
For the compound `Cc1ccc(NC2=Nc3ccccc3CC2)cc1`, the “hERG current change (%, negative = inhibition) at 10uM” value is listed as -18.2%.
To `Cc1cc(NC(=O)C2CC(=O)N(c3ccccc3Cl)C2)no1` (stereo not shown) belongs 14.6%; to `Cn1ncc(C#N)c1/N=C/N(Cc1ccccc1)Cc1ccccc1`, -9.12%.
Turning to `O=S(=O)(c1ccc(SCCO)nc1)N1CCOCC1`, the “hERG current change (%, negative = inhibition) at 10uM” value was -2%.
To `COc1ccc2c(c1)C(c1cccs1)=NNC(c1cccnc1)=N2` belongs 10.4%.
`CN1CCN(c2ccc(NC(=O)COc3ccc4ccccc4c3)cc2)CC1`: the “hERG current change (%, negative = inhibition) at 10uM” value was determined as -17.3%.
On to `COc1cc(NC(=O)c2ccc3snnc3c2)cc(OC)c1`, for which the “hERG current change (%, negative = inhibition) at 10uM” value is given as 13.5%.
In the case of `CCc1ccc(OCc2nnc(SCC(=O)Nc3cccc(C(=O)N4CCOCC4)c3)o2)cc1`, the “hERG current change (%, negative = inhibition) at 10uM” value is -61.4%.
The figure for `Cc1cc(-c2ccccc2C(=O)O)on1` is 17.6%.
As for `CCCN1C2=NCCCN2c2ccccc21.Cl`, the “hERG current change (%, negative = inhibition) at 10uM” value is reported as -9.58%.
To `CCCCCn1c(NC(=O)c2ccco2)c(C(=O)OCC)c2nc3ccccc3nc21` belongs -80.4%.
The figure for `O=S(=O)(CCSc1ccc(C(F)(F)F)cn1)c1ccc(Cl)cc1` is 13%; for `COc1ccc(-c2nc(CN3CCC(C(=O)N4CCOCC4)CC3)c(C)o2)cc1OC` it is -6.54%; for `Cc1cccc(N2CCN(CC(=O)Nc3nccs3)CC2)c1C` it is -45.3%.
To `Cc1oc(-c2cccc(Cl)c2)nc1CN1CCC(C(=O)NC2CC2)CC1` belongs 16.2%; to `CC(C)(C)c1ccc(-n2ncc3c2CCCC3NC(=O)C2(C(N)=O)CC2)cc1` (stereo not shown), -29.1%.
As to `CC1C2CC(C(CN(C)C)/C2=N/O)C1(C)C` (stereo not shown), the “hERG current change (%, negative = inhibition) at 10uM” value is -9.04%.
To `CC1(C)CC(CC(=O)Nc2ccccc2[N+](=O)[O-])C(=O)O1` (stereo not shown) belongs -1.77%.
The figure for `Cc1c(Cl)cccc1N1CC(C)(C)C1=O` is -2.95%.
The figure for `CN(CCCC(=O)NCc1ccc2c(c1)OCO2)S(=O)(=O)c1ccc([N+](=O)[O-])cc1` is -68.1%.
Consider `COc1ccc(CC(=O)NNc2ncnc3c2cnn3-c2ccc(C)cc2)cc1OC`, for which the “hERG current change (%, negative = inhibition) at 10uM” value was 10.5%.
To `NNC(=O)CSc1nnc(-c2ccccc2)n1-c1ccccc1` belongs 8.61%; to `CC(C)NC(=O)CCS(=O)(=O)c1ccc(Br)s1`, 16.1%; to `O=C(COC(=O)Cc1ccccc1)Nc1cc(S(=O)(=O)N2CCCCC2)ccc1Cl`, -81.8%.
Take `CCn1cc(C(=O)NCc2ccccc2OC)c(=O)c2ccc(C)nc21`: the “hERG current change (%, negative = inhibition) at 10uM” value was 17.6%.
To `O=C(C1=C[C@@H](c2csc3ccccc23)C[C@@H](OCc2ccc(CO)cc2)O1)N1CCN(Cc2ccc3c(c2)OCO3)CC1` belongs 1.69%; to `O=C(Nc1cccnc1)c1ccccc1-c1nc(-c2ccccc2F)no1`, -16.4%.
Take `CC(Oc1ccc(Br)cc1)C(=O)N(C)CC(=O)Nc1ccc(N2CCOCC2)cc1` (stereo not shown): the “hERG current change (%, negative = inhibition) at 10uM” value was 2.99%.
With `Cc1noc(C)c1COc1ccc(C(=O)OCC(=O)N2CC3(C)CC2CC(C)(C)C3)cc1` (stereo not shown), the “hERG current change (%, negative = inhibition) at 10uM” value was -6.44%.
With `O=c1cc(O)c2c(=O)n(-c3ccccc3)c3c(c2o1)CCCCC3`, the “hERG current change (%, negative = inhibition) at 10uM” value stood at -0.822%.
To `COc1ccccc1/C=N/NC(=O)c1cccc(NC(=O)c2ccccc2C)c1` belongs -4.64%; to `COc1ccccc1OCC(=O)Nc1cccc(-c2nc3ccccc3o2)c1`, 0.23%; to `Cl.O=C(Nc1cccc(C(F)(F)F)c1)c1cccnc1N1CCN(c2ccccc2)CC1`, 7.25%.
To `Cc1ccc(CN2CCN(CC(=O)N/N=C/c3ccc(C)o3)CC2)cc1` belongs -64.2%; to `CCOc1cc(N2CCOCC2)c(OCC)cc1NC(=O)COC(=O)c1cc(C)cc(C)c1`, -3.29%.
To `O=C(NCCCCCCNC(=O)OCCO)OCCO` belongs 28.4%.
As to `O=C(N/N=C/c1cccc([N+](=O)[O-])c1)C(=O)N1CCCCCC1`, the “hERG current change (%, negative = inhibition) at 10uM” value was -52.5%.
To `COc1cc(NC(=O)Cn2cnc(S(=O)(=O)N3CCCCC3)c2)cc(OC)c1OC` belongs 14.9%; to `CC[N+](C)(CC)CC(O)COCC1COc2ccccc2O1.[I-]` (stereo not shown), 1.73%; to `CN1CCCN(C(=O)COc2ccc(F)cc2F)CC1`, -3.55%.
The figure for `CCNC(=S)N1CCCC(c2nc3ccc(C)cc3[nH]2)C1` (stereo not shown) is -2.45%; for `[2H]c1c([2H])c([2H])c(-c2nc(N3CCCCCC3)sc2C(=O)c2ccccc2)c([2H])c1[2H]` it is -2.19%.
To `CCN(CC)C(=O)C1CCN(Cc2ccc(OCc3ccccc3)cc2)CC1.O=C(O)C(=O)O` belongs -48.7%; to `Cc1ccc2c(c1)-c1ncc(C(=O)c3cc(Br)ccc3O)cc1CO2`, 15.7%; to `Cc1ccc(OCC(=O)NNC(=S)NC(=O)C2CC2)c(C)c1`, 23.2%.
In the case of `COc1ccc(S(N)(=O)=O)cc1C(=O)NCC(C)(C)N1CCCCC1`, the “hERG current change (%, negative = inhibition) at 10uM” value came out at -15.2%.
`CC1CCN(S(=O)(=O)c2ccc(NC(=O)CN3CCCCCC3)cc2)CC1`: the “hERG current change (%, negative = inhibition) at 10uM” value is -31.2%.
The figure for `O=C(c1ccccc1)N1CCN(c2ccc([N+](=O)[O-])cc2-n2cccc2)CC1` is -54.5%.
The figure for `CC(=O)c1ccc(-c2ccc(C(=O)NC3CCCCCC3)o2)cc1` is 26%; for `S=C1NC[C@H](Cc2ccccc2)N1CCCCC1CCCCC1` it is 4.71%; for `CCOc1cc(/C=C(\C#N)C(N)=O)ccc1OCc1c(C)no[n+]1[O-]` it is -0.204%.
